# Reference: PubChem BioAssay (NCATS)
# “And” between values parts separate entries of the source, which are not always exact repeats. Identical values can stand only once.
# Experiments:
# [1] = qHTS profiling for inhibitors of Plasmodium falciparum (3D7) proliferation (AID 743322);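 further: infected erythrocytes exposed to compound for 72 h before lysis; 100% = DMSO vehicle wells and 0% = 0.29 µM artemisinin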; details: P. falciparum 3D7 proliferation; at 28.7 µM (top of the series) unless noted
# Procedure, shortened: (§1)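 Parasite DNA was quantified by SYBR Green I fluorescence (ex 485, em 535 nm) after overnight lysis in saponin/Triton buffer at room temperature. Cultures at 0.3% parasitemia and 2.5% hematocrit were first exposed to compound for 72 h at 37 C; signals were normalised to artemisinin (0.29 uM) and vehicle wells.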
# [2] = qHTS profiling for inhibitors of Plasmodium falciparum (HB3) proliferation (AID 743324); details: Plasmodium falciparum HB3 blood-stage proliferation; at 28.7 µM (top of the series) unless noted;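 further: 100% = DMSO vehicle wells and 0% = artemisinin-treated control wells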
# Procedure, shortened: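 SYBR Green fluorescence (485 ex/535 em) of lysed cultures, incubated overnight at room temperature in the dark, quantifies parasite DNA. Infected erythrocytes at 0.3% parasitemia and 2.5% hematocrit were exposed 72 h; values normalized to DMSO and 0.29 uM artemisinin controls.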
# [3] = qHTS profiling of the MIPE4 collection as inhibitors of Plasmodium falciparum (3D7) proliferation (AID 743344);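 further: scaled between DMSO vehicle wells and 0.29 µM artemisinin as full inhibition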; details: P. falciparum 3D7 in erythrocytes, SYBR Green DNA fluorescence, 72 h; at 28.5 µM (top of the series) unless noted
# Procedure, shortened: as §1
# [4] = qHTS profiling of the MIPE4 collection as inhibitors of Plasmodium falciparum (DD2) proliferation (AID 743345); details: P. falciparum Dd2 in erythrocytes, SYBR Green DNA, 72 h; at 28.5 µM (top of the series) unless noted
# Procedure, shortened: as §1
# [5] = qHTS profiling for inhibitors of Plasmodium falciparum (DD2) proliferation (AID 743323); details: lower = more inhibition; at 28.7 µM (top of the series) unless noted
# Procedure, shortened: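 1536-well qHTS; infected RBCs 0.3% parasitemia/2.5% Hct final; cpd 72 h 37 C 5% CO2; lysis buffer + SYBR Green I, o/n RT dark; FI 485/535; norm. to 0.29 uM artemisinin and DMSO, plate-stack corrected.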
# [6] = qHTS profiling of the MIPE4 collection as inhibitors of Plasmodium falciparum (DD2) proliferation (Rep 2) (AID 743346); details: P. falciparum Dd2 in erythrocytes, SYBR Green DNA, 72 h; at 28.5 µM (top of the series) unless noted
# Procedure, shortened: as §1
SMILES,remaining parasite growth % (stronger effect = lower value) [1],"remaining proliferation (% of control), lower = more inhibition [2]","parasite growth, % of DMSO control [3]","parasite growth remaining, % of DMSO control (lower = more inhibition) [4]","activity, percent of control [5] [%]","parasite growth, % of control (lower = inhibition) [6]"
Clc1ccc(Nc2nnc(Cc3ccncc3)c3ccccc23)cc1,-0.114%,0.459%,34.2%,84.7%,–,–
CC(C)OC(=O)C1=CN(C(=O)c2ccc(F)c(F)c2)CC(C)(C)c2c1[nH]c1ccccc21,15.1%,29.3%,51.5%,–,36.4,66.4%
NC(=O)c1ccc(I)c([N+](=O)[O-])c1,93.8%,77.5%,71.2%,97.1%,–,90.7%
CCCS(=O)(=O)Nc1ccc(F)c(C(=O)c2c[nH]c3ncc(-c4ccc(Cl)cc4)cc23)c1F,17.1%,22.8%,17.9%,24%,22.9,52.1%
O=C(O)c1ccc(-c2c[nH]c3ccc(-c4ccccc4)cc23)cc1C1CCCC1,-0.426%,-0.0688%,–,–,–,–
CN[C@@H](C)C(=O)N[C@H]1CCCC[C@H]2CC[C@@H](C(=O)N[C@@H](c3ccccc3)c3cn(CCCCc4ccc(CCCCn5cc([C@@H](NC(=O)[C@@H]6CC[C@@H]7CCCC[C@H](NC(=O)[C@H](C)NC)C(=O)N76)c6ccccc6)nn5)cc4)nn3)N2C1=O,-0.81%,-1.02%,5.44%,8.15%,0.253,9.02%
NC(=O)c1ccc(-c2nc(-c3ccc4c(c3)OCO4)c(-c3ccccn3)[nH]2)cc1,82.3%,71.6%,42.9%,55.7%,–,–
CNCc1ccc(-c2[nH]c3cc(F)cc4c3c2CCNC4=O)cc1,28.7%,54%,47.4%,85%,–,51.1%
CCN(CC)CCCC(C)Nc1nc(C)cc(Nc2ccc3nc(C)cc(N)c3c2)n1 (stereo not drawn),29.9%,–,25%,–,–,14.4%
Cc1ccc(-n2nc(C(C)(C)C)cc2NC(=O)Nc2ccc(OCCN3CCOCC3)c3ccccc23)cc1,24.3%,5.8%,29.4%,–,14.4,31.6%
Cc1cccc(-c2nn(C(=S)Nc3ccccc3)cc2-c2ccnc3ccccc23)n1,91.2%,79.6%,40.4%,86.3%,87.9,66.8%
CCCS(=O)(=O)Nc1ccc(F)c(C(=O)c2c[nH]c3ncc(Cl)cc23)c1F,90.9%,55.7%,51.6%,77.2%,–,80.8%
CCCn1c(=O)c2[nH]c(C34CC5CC3C[C@@H](C5)C4)nc2n(CCC)c1=O,89.8%,59.4%,16.5%,77.4%,85.1,17.3%
OCCC#Cc1nc(-c2ccc(F)cc2)c(-c2ccncc2)n1CCCc1ccccc1,1.18%,7.5%,15%,–,8.27,15.5%
CS(=O)(=O)c1ccc(C(=O)Nc2ccc(Cl)c(-c3ccccn3)c2)c(Cl)c1,105%,103%,66.9%,93.4%,–,–
CC(C=CC1=C(C)CCCC1(C)C)=CC=CC(C)=CC(=O)O,–,–,76.8% and 52.8%,85.9% and 87.9%,–,81.2% and 51.5%
COc1ccc(-c2ccc3c(N4CCOCC4)nc(N4C[C@@H](C)O[C@@H](C)C4)nc3n2)cc1CO,20.8%,18.1%,6.12%,15.1%,–,17.2%
CN([C@@H](Cc1ccc(OS(=O)(=O)c2cccc3cnccc23)cc1)C(=O)N1CCN(c2ccccc2)CC1)S(=O)(=O)c1cccc2cnccc12,0.0531% and -0.942%,-0.274% and -0.52%,5.27%,6.98%,–,12.9%
CCC(C)n1ncn(-c2ccc(N3CCN(c4ccc(OC[C@H]5CO[C@](Cn6cncn6)(c6ccc(Cl)cc6Cl)O5)cc4)CC3)cc2)c1=O (stereo partly drawn),3.74%,2.67%,5.41%,–,7.7,37.4%
COc1ccc(COc2cc3oc(=O)c4cc(C(C)O)ccc4c3cc2OC)cc1 (stereo not drawn),75.7%,74.7%,39.5%,77.1%,–,27.3%
COc1c(Cl)cc2c([nH]c3cnccc32)c1NC(=O)c1cccnc1C,107%,86.1%,19.9%,–,–,25.5%
Cc1c(CN2CCN(C(=O)C(C)C)CC2)sc2c(N3CCOCC3)nc(-c3cnc(N)nc3)nc12,12.2%,8.2%,12.5%,–,23.2,14.5%
Cc1cc(-c2ccc(CC(=O)Nc3ccc(-c4cccnc4)cc3)cc2)ccn1,75%,6.55%,32.3%,–,88.9,110%
COc1ccc(CCN2CCN(CCCc3ccccc3)CC2)cc1OC,9.47%,–,28.6%,–,65.7,30%
CCCc1nc2c(C)cc(-c3nc4ccccc4n3C)cc2n1Cc1ccc(-c2ccccc2C(=O)O)cc1,103%,66.6%,6.42%,16.2%,–,21.8%
COc1ccc([C@@H]2CC(=O)c3c(O)cc(O[C@@H]4O[C@H](CO[C@@H]5O[C@@H](C)[C@H](O)[C@@H](O)[C@@H]5O)[C@@H](O)[C@H](O)[C@@H]4O)cc3O2)cc1O,–,–,83.3% and 61.8%,–,–,120% and 81.3%
CCCCCCCc1ccc(CCc2cccc(O)c2C(=O)O)cc1,93%,58.6%,68.8%,–,–,66.9%
CS(=O)(=O)c1cccc(CNc2nc(Nc3ccc4c(c3)CCC(=O)N4)ncc2C(F)(F)F)c1,106%,101%,12.1%,14.8%,108,28.9%
CC(=O)NC(C)c1ccc(Oc2ccc(OC(C)C)cc2)cc1 (stereo not drawn),69.9%,95.2%,23.1%,–,93.5,8.63%
NC(=O)c1ccc(-c2nc(-c3ccc4c(c3)OCCO4)c(-c3ccccn3)[nH]2)cc1,15.5%,13.2%,25.9%,–,–,18.6%
